# Measurements reported in paper PMC5540273 (PLoS ONE, 2017).
# Tested on: MAK
# Conditions: concentration: 1 μM, replicates: in singlicate; n = 1
# 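Further: KINOMEscan kinase panel screen.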
row,Structure (SMILES),%Inh
1,CS(=O)(=O)CCNCc1nc(-c2ccc3ncnc(Nc4ccc5c(cnn5Cc5ccccc5)c4)c3c2)cs1.Cl.Cl [GW569716],11%
2,Cc1ccccc1Cn1ccn2c(=O)cc(N3CCOCC3)nc12 [GSK2269905],0%
3,CNc1nc(-c2ccc3c(N)n[nH]c3c2)cc(N2C[C@@H](C(=O)Nc3ccccc3)CC[C@H]2C)n1 [GSK2298859],9%
4,Cc1ccc(NC(=O)Nc2ccccc2)cc1-c1ccc(C(=O)Nc2ccncc2)cc1 [GSK1398471],17%
5,COc1ccc(Nc2nccc(N3CCC(NC(=O)C(C)c4ccc(Cl)cc4)CC3)n2)cc1 (stereo not shown) [GSK1379812],64%
6,O=C(Nc1n[nH]c2nc(-c3ccco3)c(Br)cc12)C1CCN(Cc2ccccc2)C1.O=C(O)[C@H](O)[C@@H](O)C(=O)O (stereo not shown) [SB-742034],25%
7,COc1ccc(CSc2nnc(-c3ccc4ncsc4c3)o2)cc1C(F)(F)F,0%
8,COc1nccc(-c2c(-c3ccc(F)cc3)ncn2CCCN2CCOCC2)n1 [SB-282852],29%
9,CSc1ccc(-c2nc3n(c2-c2ccncc2)CCC3)cc1 [SKF-105561],0%
10,CC(C)c1ccc(O)cc1Nc1ccnc2ccc(C(F)(F)F)cc12 [GW482059],25%
11,c1ccc(-c2ccnc3[nH]ccc23)cc1 [SB-693578],0%
12,O=C(Nc1n[nH]c2cc(-c3ccsc3)ccc12)C1CC1 [SB-732932],41%
13,Fc1ccc(-c2nn3cccc(F)c3c2-c2ccncc2)cc1 [GW475620],0%
14,CNC(=O)c1ccc(C)c(-n2c(C)cc(OCc3ccc(F)cc3F)c(Br)c2=O)c1,0%
15,CCCCc1nn2ncccc2c1-c1ccnc(NC2CC2)n1 [GW684374],19%
16,CC(=O)c1c(C)c2cnc(Nc3ccc(N4CCNCC4)cn3)nc2n(C2CCCC2)c1=O,0%
17,COC(=O)C(NC(=O)NC1CCN(c2ccnc(Nc3ccc(F)cc3)n2)C1)c1ccccc1 (stereo not shown) [GSK1379712],0%
18,O=c1cc(N2CCOCC2)nc2n(Cc3ccccc3F)ccn12 [GSK2297428],8%
19,COc1ccc(CSc2nnc(-c3ccc4nccn4c3)o2)cc1C(F)(F)F,0%
20,COc1cccc(NC(=O)Nc2ccc(C)c(-c3ccc(C(=O)Nc4ccncc4)cc3)c2)c1 [GSK1398474],100%
21,O=C1NC(=O)C(c2ccc(Cl)cc2)=C1Nc1ccc(O)cc1 [SB-340867],7%
22,COC(=O)c1cccc(NC(=O)NC2CCN(c3ccnc(Nc4ccc(OC)cc4)n3)C2)c1 (stereo not shown) [GSK1379746],15%
23,Cc1c(Cn2c3ccccc3n3c(=O)cc(N4CCOCC4)nc23)cccc1C(F)(F)F [GSK2306394],15%
24,Nc1cccc(-c2ccc3c(N)n[nH]c3c2)n1 [GSK2192730],26%

# Tested on: MAP3K15
# Conditions: concentration: 1 μM, replicates: in singlicate; n = 1
row,Structure (SMILES),%Inh
1,Cn1cncc1C(=O)NC1CCN(c2ccnc(Nc3ccc(F)cc3)n2)C1 (stereo not shown) [GSK1379717],0%
2,CC(C)c1cc(-c2ccc3c(N)n[nH]c3c2)nc(N)n1 [GSK2250882],0%
3,COc1cccc(CNC(=O)NC2CCN(c3ccnc(Nc4ccc(F)cc4)n3)C2)c1 (stereo not shown) [GSK1379723],0%
4,Cc1ccc(-c2nc(Nc3ccncc3)c3ccccc3n2)s1 [GSK189015],12%
5,Nc1nccc(-c2c(-c3ccc(F)cc3)ncn2C2CCN(Cc3ccccc3)CC2)n1 [SB-219980],0%
6,COc1cccc(C2=C(Nc3cc(Cl)c(O)c(Cl)c3)C(=O)NC2=O)c1 [SB-390767],0%
7,Cc1ccc(NC(=O)Nc2ccc(Cl)c(C(F)(F)F)c2)cc1-c1ccc(C(=O)Nc2ccncc2)cc1 [GSK1398470],0%
8,COc1ccc(Nc2nccc(N3CCC(NC(=O)c4cc5ccccc5s4)C3)n2)cc1 (stereo not shown) [GSK1379738],0%
9,Cc1ccc(NC(=O)c2ccc(Cl)cc2)cc1-c1ccc(C(=O)Nc2ccncc2)cc1 [GSK1398467],0%
10,FC(F)(F)c1ccccc1-c1cc(-c2c[nH]nc2-c2ccccn2)ccn1 [GW679396],0%
11,CNc1cc(-c2ccc3c(N)n[nH]c3c2)nc(N)n1 [GSK2224810],0%
12,Cc1nccc(-c2c(-c3ccc(F)cc3)ncn2CCCN2CCOCC2)n1.Cl [SB-282975],28%
13,CS(=O)(=O)CCNCc1nc(-c2ccc3ncnc(Nc4ccc(OCc5ccccc5)c(Cl)c4)c3c2)cs1.Cl [GW582764],0%
14,CS(=O)(=O)CCNCc1nc(-c2ccc3ncnc(Nc4ccc5c(cnn5Cc5ccccc5)c4)c3c2)cs1.Cl.Cl [GW569716],0%
15,Cc1ccccc1Cn1ccn2c(=O)cc(N3CCOCC3)nc12 [GSK2269905],0%
16,CNc1nc(-c2ccc3c(N)n[nH]c3c2)cc(N2C[C@@H](C(=O)Nc3ccccc3)CC[C@H]2C)n1 [GSK2298859],0%
17,Cc1ccc(NC(=O)Nc2ccccc2)cc1-c1ccc(C(=O)Nc2ccncc2)cc1 [GSK1398471],0%
18,COc1ccc(Nc2nccc(N3CCC(NC(=O)C(C)c4ccc(Cl)cc4)CC3)n2)cc1 (stereo not shown) [GSK1379812],0%
19,O=C(Nc1n[nH]c2nc(-c3ccco3)c(Br)cc12)C1CCN(Cc2ccccc2)C1.O=C(O)[C@H](O)[C@@H](O)C(=O)O (stereo not shown) [SB-742034],12%

row,Structure (SMILES),%Inh
1,COc1ccc(CSc2nnc(-c3ccc4ncsc4c3)o2)cc1C(F)(F)F,0%
2,COc1nccc(-c2c(-c3ccc(F)cc3)ncn2CCCN2CCOCC2)n1 [SB-282852],0%
3,CSc1ccc(-c2nc3n(c2-c2ccncc2)CCC3)cc1 [SKF-105561],16%
4,CC(C)c1ccc(O)cc1Nc1ccnc2ccc(C(F)(F)F)cc12 [GW482059],13%
5,c1ccc(-c2ccnc3[nH]ccc23)cc1 [SB-693578],26%
6,O=C(Nc1n[nH]c2cc(-c3ccsc3)ccc12)C1CC1 [SB-732932],45%
7,Fc1ccc(-c2nn3cccc(F)c3c2-c2ccncc2)cc1 [GW475620],0%
8,CNC(=O)c1ccc(C)c(-n2c(C)cc(OCc3ccc(F)cc3F)c(Br)c2=O)c1,0%
9,CCCCc1nn2ncccc2c1-c1ccnc(NC2CC2)n1 [GW684374],0%
10,CC(=O)c1c(C)c2cnc(Nc3ccc(N4CCNCC4)cn3)nc2n(C2CCCC2)c1=O,0%
11,COC(=O)C(NC(=O)NC1CCN(c2ccnc(Nc3ccc(F)cc3)n2)C1)c1ccccc1 (stereo not shown) [GSK1379712],0%
12,O=c1cc(N2CCOCC2)nc2n(Cc3ccccc3F)ccn12 [GSK2297428],0%
13,COc1ccc(CSc2nnc(-c3ccc4nccn4c3)o2)cc1C(F)(F)F,13%
14,COc1cccc(NC(=O)Nc2ccc(C)c(-c3ccc(C(=O)Nc4ccncc4)cc3)c2)c1 [GSK1398474],0%
15,O=C1NC(=O)C(c2ccc(Cl)cc2)=C1Nc1ccc(O)cc1 [SB-340867],7%
16,COC(=O)c1cccc(NC(=O)NC2CCN(c3ccnc(Nc4ccc(OC)cc4)n3)C2)c1 (stereo not shown) [GSK1379746],0%
17,Cc1c(Cn2c3ccccc3n3c(=O)cc(N4CCOCC4)nc23)cccc1C(F)(F)F [GSK2306394],0%
18,Nc1cccc(-c2ccc3c(N)n[nH]c3c2)n1 [GSK2192730],0%
